Consider 23 compounds from PubChem BioAssay.

Assay [1] in a line: antimalarial activity against Dd2 strain (AID 2302;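 active = growth inhibition above 50% at the single 2 µM test dose, taken to imply half-maximal potency below 2 µM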;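 note: 0% = DMSO untreated growth and 100% = chloroquine plus artemisinin killed control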). The conditions noted are these: P. falciparum Dd2 in RBCs, LDH growth readout, 72 h; at 2 µM; stronger effect = higher value.
A short description of assay [2]: HepG2 cytotoxicity, primary screen, cytotoxicity control for P. falciparum antimalarial project, cell-based, ATP luminescence (AID 2303;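 active = inhibition above 50%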;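 note: 0% = DMSO wells and 100% = digitonin-killed cells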). The conditions noted are these: HepG2 viability, 24-48 h, at 10 µM, stronger effect = higher value.
Assay [3] addresses L-lactate dehydrogenase (Plasmodium falciparum (isolate CDC / Honduras)) (UniProt Q27743). As to the kind of experiment: PfLDH activity inhibition – cell lysate, 3D7 strain, counter-screen for P. falciparum growth inhibition project (AID 2304).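 Note: 0% = vehicle and 100% = reference inhibitor.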 The following applies: P. falciparum 3D7 crude extract, LDH APAD/NBT absorbance; at 2 µM; stronger effect = higher value. (In general: A counterscreen serves to expose hits that act by an unwanted route or on another target.)

Assay [4] is described as follows: inhibition of 3D7 malaria parasite growth – strain 3D7 (AID 2306).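 Note: 0% = DMSO wells and 100% = chloroquine plus artemisinin control wells.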 The conditions noted are these: P. falciparum 3D7 erythrocytic growth, LDH absorbance, 72 h; at 2 µM; stronger effect = higher value.
The target in assay [5] is Calcium-dependent protein kinase 1 (Plasmodium falciparum (isolate 3D7)) (UniProt P62344). As to the kind of experiment: PfCDPK1 kinase inhibitors, biochemical, TCAMS library (AID 1159585; cut-off not given, nearly all actives have IC50 up to about 0.98 µM;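 note: inhibitors leave more ATP so luminescence rises with inhibition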). The conditions noted are these: recombinant PfCDPK1, Kinase-Glo ATP depletion luminescence. (Kinase-Glo measures the ATP left after a reaction by luminescence.)
Calcium-dependent protein kinase 1 (Plasmodium falciparum (isolate 3D7)), sequence (P62344 whole entry, looked up): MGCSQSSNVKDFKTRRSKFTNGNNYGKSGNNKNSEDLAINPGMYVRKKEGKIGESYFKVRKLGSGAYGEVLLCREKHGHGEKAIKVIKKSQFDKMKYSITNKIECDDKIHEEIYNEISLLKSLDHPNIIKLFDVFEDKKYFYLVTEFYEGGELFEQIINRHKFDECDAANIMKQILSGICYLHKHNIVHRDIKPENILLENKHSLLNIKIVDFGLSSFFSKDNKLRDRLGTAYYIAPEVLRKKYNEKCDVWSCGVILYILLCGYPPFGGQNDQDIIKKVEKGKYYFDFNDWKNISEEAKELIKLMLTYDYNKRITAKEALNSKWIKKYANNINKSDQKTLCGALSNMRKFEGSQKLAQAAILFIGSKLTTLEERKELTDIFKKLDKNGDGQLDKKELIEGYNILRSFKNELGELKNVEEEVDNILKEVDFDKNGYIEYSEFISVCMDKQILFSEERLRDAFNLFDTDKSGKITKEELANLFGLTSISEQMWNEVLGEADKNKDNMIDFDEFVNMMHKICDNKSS
Assay [6] deals with Plasmodium falciparum protein kinase 6 (PK6, PF3D7_1337100) (UniProt Q8IDW1). Put plainly: PfPK6 kinase inhibitors, biochemical, TCAMS library (AID 1159586). The conditions noted are these: recombinant PfPK6, Kinase-Glo ATP depletion luminescence.
Plasmodium falciparum protein kinase 6 (PK6, PF3D7_1337100), sequence (Q8IDW1 1-305): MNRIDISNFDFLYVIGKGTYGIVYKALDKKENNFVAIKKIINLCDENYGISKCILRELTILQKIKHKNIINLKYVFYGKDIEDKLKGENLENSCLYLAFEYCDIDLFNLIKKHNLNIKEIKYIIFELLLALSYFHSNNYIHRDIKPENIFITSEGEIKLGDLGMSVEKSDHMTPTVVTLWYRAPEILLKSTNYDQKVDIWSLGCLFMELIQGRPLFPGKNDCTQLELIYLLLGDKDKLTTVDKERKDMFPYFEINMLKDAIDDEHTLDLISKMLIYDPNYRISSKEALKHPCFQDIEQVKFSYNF
For assay [7], the target named is Protein kinase 7 (PK7), Plasmodium falciparum 3D7 (PF3D7_0213400) (UniProt Q7YTF7). Put plainly: inhibition of Plasmodium PK7 catalytic activity – biochemical, TCAMS antimalarial set, Kinase-Glo luminescence (AID 1159587). The conditions noted are these: recombinant PfPK7, Kinase-Glo ATP depletion luminescence.
Protein kinase 7 (PK7), Plasmodium falciparum 3D7 (PF3D7_0213400), sequence (Q7YTF7 1-343): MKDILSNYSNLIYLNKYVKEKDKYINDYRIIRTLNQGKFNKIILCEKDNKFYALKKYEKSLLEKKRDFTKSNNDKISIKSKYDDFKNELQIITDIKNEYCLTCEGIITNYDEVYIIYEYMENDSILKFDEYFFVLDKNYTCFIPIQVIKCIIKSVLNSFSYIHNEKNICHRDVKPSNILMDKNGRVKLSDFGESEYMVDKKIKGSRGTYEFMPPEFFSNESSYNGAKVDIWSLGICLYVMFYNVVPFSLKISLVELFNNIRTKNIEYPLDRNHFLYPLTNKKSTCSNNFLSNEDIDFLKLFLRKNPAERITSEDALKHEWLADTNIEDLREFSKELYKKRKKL
Assay [8] deals with Calcium-dependent protein kinase 4 (Plasmodium falciparum (isolate 3D7)) (UniProt Q8IBS5). As to the kind of experiment: PfCDPK4 kinase inhibitors, biochemical, TCAMS library (AID 1159588; cut-off not given, nearly all actives have IC50 up to about 0.91 µM). The following applies: recombinant PfCDPK4, Kinase-Glo ATP depletion luminescence.
Calcium-dependent protein kinase 4 (Plasmodium falciparum (isolate 3D7)), sequence (Q8IBS5 whole entry, looked up): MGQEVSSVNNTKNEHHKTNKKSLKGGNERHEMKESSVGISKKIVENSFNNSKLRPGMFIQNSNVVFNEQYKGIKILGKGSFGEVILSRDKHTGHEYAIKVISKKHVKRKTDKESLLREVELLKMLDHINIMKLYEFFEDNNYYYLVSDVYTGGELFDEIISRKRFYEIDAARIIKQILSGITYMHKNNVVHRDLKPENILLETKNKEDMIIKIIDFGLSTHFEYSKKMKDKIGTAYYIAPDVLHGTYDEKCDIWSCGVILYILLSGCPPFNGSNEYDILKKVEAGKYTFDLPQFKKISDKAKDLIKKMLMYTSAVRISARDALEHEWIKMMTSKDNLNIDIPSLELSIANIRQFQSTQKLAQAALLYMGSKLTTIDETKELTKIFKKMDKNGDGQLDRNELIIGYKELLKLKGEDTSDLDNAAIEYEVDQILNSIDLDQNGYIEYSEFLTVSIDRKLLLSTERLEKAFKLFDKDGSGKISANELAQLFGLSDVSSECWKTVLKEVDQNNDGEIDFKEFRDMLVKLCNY

Unmarked numbers belong to inactive results. For some of these results: Results with a measured potency or affinity are listed apart. The source made the active and inactive calls. Unless noted, the rule behind the calls is not given here.

L-lactate dehydrogenase (Plasmodium falciparum (isolate CDC / Honduras)), sequence (Q27743 whole entry, looked up): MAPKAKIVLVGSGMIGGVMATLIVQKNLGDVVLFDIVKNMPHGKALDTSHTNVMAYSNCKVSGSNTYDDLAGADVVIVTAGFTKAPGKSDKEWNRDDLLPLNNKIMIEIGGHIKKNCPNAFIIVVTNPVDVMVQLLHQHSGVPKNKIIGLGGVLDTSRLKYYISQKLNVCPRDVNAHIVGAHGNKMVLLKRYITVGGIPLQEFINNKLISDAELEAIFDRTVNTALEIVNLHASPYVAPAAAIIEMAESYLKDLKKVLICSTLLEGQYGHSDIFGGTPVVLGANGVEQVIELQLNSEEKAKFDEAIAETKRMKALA

For `Cc1ccc(NC(=O)c2ccc(CN3CCCN(Cc4cccc(O)c4)CC3)cc2)cc1F`, the growth inhibition in assay [1] was 31%; in assay [4], 97% (active). Further, the inhibition in assay [2] was 48%; in assay [3], -2%. Further, the result in assay [5], in assay [6], in assay [7] and in assay [8] was inactive.
Take `O=C(NCC1CCC(C(=O)O)CC1)c1ccc(/C=C/C(=O)N2CCc3ccccc3C2c2ccc3c(c2)OCO3)cc1` (centres undefined): the values for the growth inhibition in assay [1] and in assay [4] were 17% and 91% (active), respectively. Also, the figures for the inhibition in assay [2] and in assay [3] were 66% (active) and 2%, respectively. Also, the outcome in assay [5], in assay [6], in assay [7] and in assay [8] was inactive.
In the case of `O=C(Nc1ccc(Cl)cc1Cl)NC1CCN(CCCCCNC(=O)[C@@H]2C[C@H]2c2ccc(Cl)c(Cl)c2)CC1`, the results for the growth inhibition in assay [1] and in assay [4] were 30% and 100% (active), respectively. The inhibition is 67% (active) in assay [2] and 0% in assay [3]. Besides, the outcome in assay [5], in assay [6], in assay [7] and in assay [8] was inactive.
Consider `COc1ccc(C2C(C(=O)Nc3cc(C)ccc3OC)c3ccccc3C(=O)N2C)cc1` (centres undefined), for which the growth inhibition in assay [1] is 3%; in assay [4], 86% (active). Also, the inhibition in assay [2] was 3%; in assay [3], 1%. Further, the result in assay [5], in assay [6], in assay [7] and in assay [8] was inactive.
For the compound `COc1cc(C(=O)NC2CCN(Cc3ccccc3)CC2)ccc1-c1nc2c(Cl)cc(C(F)(F)F)cc2[nH]1`, the values for the growth inhibition in assay [1] and in assay [4] were 56% (active) and 103% (active), respectively. The results for the inhibition in assay [2] and in assay [3] were 7% and 1%, respectively. Also, the result in assay [5], in assay [6], in assay [7] and in assay [8] was inactive.
As to `O=C(Nc1ccc(-c2cccc(-c3nc4ccccc4[nH]3)c2)cc1)c1cnn2cccnc12`, the results for the growth inhibition in assay [1] and in assay [4] were 36% and 99% (active), respectively. For the same compound, the inhibition is 64% (active) in assay [2] and -1% in assay [3]. Also, the result in assay [5], in assay [6], in assay [7] and in assay [8] was inactive.
For `CN1CCC(C(=O)Nc2cccc(-c3ccc(-c4nc5ccc(F)cc5[nH]4)cc3)c2)CC1`, the growth inhibition is 51% (active) in assay [1] and 100% (active) in assay [4]. Besides, the inhibition in assay [2] is 12%; in assay [3], 3%. Also, the outcome in assay [5], in assay [6], in assay [7] and in assay [8] was inactive.
For the compound `Cc1nc(C)n(CC(=O)Nc2cccc(-c3cccc(-c4nc5ccc(C(F)(F)F)cc5[nH]4)c3)c2)n1`, the growth inhibition in assay [1] is 96% (active); in assay [4], 100% (active). Moreover, the figures for the inhibition in assay [2] and in assay [3] were 62% (active) and -6%, respectively. For the same compound, the result in assay [5], in assay [6], in assay [7] and in assay [8] was inactive.
Regarding `Cc1ccc(Cl)c2sc(N3CCN(C(=O)c4ccc([N+](=O)[O-])o4)CC3)nc12`, the growth inhibition in assay [1] was 94% (active); in assay [4] it was 97% (active). The inhibition in assay [2] is 21%; in assay [3] it was -5%. The result in assay [5], in assay [6], in assay [7] and in assay [8] was inactive.
Turning to `CCc1cc(N2CCN(c3ccccc3F)CC2)nc(SCc2ccc(C(=O)NC3CC3)o2)n1`, the growth inhibition is 94% (active) in assay [1] and 90% (active) in assay [4]. The inhibition is 9% in assay [2] and 1% in assay [3]. For the same compound, the result in assay [5], in assay [6], in assay [7] and in assay [8] was inactive.
As for `COc1ccc(CNCc2cccc(-c3ccc(-c4nc5c(C)cccc5[nH]4)cc3)c2)cc1`, the growth inhibition is 70% (active) in assay [1] and 101% (active) in assay [4]. Besides, the results for the inhibition in assay [2] and in assay [3] were 23% and 7%, respectively. The result in assay [5], in assay [6], in assay [7] and in assay [8] was inactive.
As for `O=C(Nc1cc(C(F)(F)F)cc(C(F)(F)F)c1)c1cccc([N+](=O)[O-])c1`, the figures for the growth inhibition in assay [1] and in assay [4] were 15% and 93% (active), respectively. The inhibition in assay [2] is 23%; in assay [3], -2%. The outcome in assay [5], in assay [6], in assay [7] and in assay [8] was inactive.
On to `CCOc1ccc(Nc2cc(C)nc(Nc3ccc(OCC)cc3)n2)cc1`, for which the values for the growth inhibition in assay [1] and in assay [4] were 49% and 101% (active), respectively. Further, the inhibition in assay [2] is 3%; in assay [3], 8%. For the same compound, the result in assay [5], in assay [6], in assay [7] and in assay [8] was inactive.
In the case of `Cn1nc(-c2cccc(CNC3CCc4ccccc43)c2)c2cnc(NCCCN3CCCC3)nc21` (centres undefined), the growth inhibition in assay [1] is 15%; in assay [4] it was 99% (active). Moreover, the values for the inhibition in assay [2] and in assay [3] were 29% and -2%, respectively. The result in assay [5], in assay [6], in assay [7] and in assay [8] was inactive.
As to `Cc1cnc(NC(=O)c2cn(-c3ccccc3)nc2-c2cccs2)s1`, the growth inhibition in assay [1] was 1%; in assay [4], 91% (active). In addition, the inhibition was -5% in assay [2] and -1% in assay [3]. The result in assay [5], in assay [6], in assay [7] and in assay [8] was inactive.
As for `O=C(NC1CCN(Cc2ccccc2)CC1)c1cccc(Nc2nc(-c3ccccc3)cs2)c1`, the growth inhibition in assay [1] was 3%; in assay [4] it was 84% (active). Further, the inhibition in assay [2] is 70% (active); in assay [3], 3%. Further, the outcome in assay [5], in assay [6], in assay [7] and in assay [8] was inactive.
Consider `COc1ccc(/C=C/c2ccc(-c3c(C)[nH]c(C)c(Cl)c3=O)cc2)cc1OC`, for which the values for the growth inhibition in assay [1] and in assay [4] were 96% (active) and 97% (active), respectively. Besides, the inhibition was 12% in assay [2] and -8% in assay [3]. Moreover, the result in assay [5], in assay [6], in assay [7] and in assay [8] was inactive.
For the compound `Cc1cccc2[nH]c(-c3cccc(-c4ccc(NC(=O)Cc5cnc[nH]5)cc4)c3)nc12`, the growth inhibition was 93% (active) in assay [1] and 101% (active) in assay [4]. Besides, the inhibition was 4% in assay [2] and -3% in assay [3]. Also, the result in assay [5], in assay [6], in assay [7] and in assay [8] was inactive.
Consider `CCn1ccc2c(N3CCCS3(=O)=O)cc(C(=O)N[C@@H](Cc3ccccc3)[C@H](O)CNC(C)(C)c3cccc(OC)c3)cc21`, for which the values for the growth inhibition in assay [1] and in assay [4] were 98% (active) and 99% (active), respectively. Also, the inhibition in assay [2] is 20%; in assay [3], -8%. Also, the outcome in assay [5], in assay [6], in assay [7] and in assay [8] was inactive.
For `COc1ccc2nc(-c3ccccc3)cc(NN=Cc3ccc([N+](=O)[O-])o3)c2c1`, the growth inhibition is 99% (active) in assay [1] and 100% (active) in assay [4]. Further, the inhibition in assay [2] was 90% (active); in assay [3], -7%. Further, the outcome in assay [5], in assay [6], in assay [7] and in assay [8] was inactive.
As to `COc1ccc(Nc2ncc3c(-c4cccc(NC(=O)c5ccc(N)cc5)c4)c[nH]c3n2)cc1OC`, the growth inhibition in assay [1] was 31%; in assay [4] it was 84% (active). Moreover, the figures for the inhibition in assay [2] and in assay [3] were 83% (active) and -3%, respectively. Also, the result in assay [5], in assay [6], in assay [7] and in assay [8] was inactive.
In the case of `Cc1[nH]c(C)c(-c2ccc(-c3ccc(F)cc3)cc2)c(=O)c1Br`, the growth inhibition was 52% (active) in assay [1] and 94% (active) in assay [4]. In addition, the inhibition in assay [2] is 12%; in assay [3], 2%. The outcome in assay [5], in assay [6], in assay [7] and in assay [8] was inactive.
With `CC(C)NCc1ccc(-c2ccc(NS(=O)(=O)c3cccc4cccnc34)cc2)cc1`, the growth inhibition in assay [1] was 45%; in assay [4] it was 90% (active). In addition, the inhibition in assay [2] is 27%; in assay [3], -4%. Also, the result in assay [5], in assay [6], in assay [7] and in assay [8] was inactive.

A word on the inhibition: it is the relative decrease from the control value, in per cent.
